The text below walks through data of ChEMBL document CHEMBL4513216, “Probing the Open Global Health Chemical Diversity Library for Multistage-Active Starting Points for Next-Generation Antimalarials” (ACS Infect Dis, 2020).

Screen size: about 65,000 compounds; about 2,100 (3.2%) showed an effect of 50% or more. The median lay at about -52%. The entries come from a sample that favours strong results as a whole.

This assay has as its system Plasmodium falciparum. The assay can be described thus: Screen against P. falciparum Asexual Blood Stage (ABS), at 5uM. In kind it is functional, Dd2. The following applies: tested at 5 uM.
On to `CC(C)NC(=O)[C@@H]1C[C@H]2NCC[C@H]2O1`, for which the INHIBITION is listed as -104%.

With `N#Cc1cccc(N2CCCC3(CNCCO3)C2)n1` (stereo unspecified), the INHIBITION was -104%.

As for `O=C1NC2(CCc3ccccc31)CCN(Cc1cccnc1)C2` (stereo unspecified), the INHIBITION is recorded as -111%.

`COc1ccc(CNC(C)c2ccccc2Cl)c(OC)c1OC` (stereo unspecified): the INHIBITION is reported as 75.6%.

Turning to `Cc1noc(C)c1CN1C[C@H](OCC2CC2)[C@H]2COC[C@H]21`, the INHIBITION is -54.7%.

As for `CCNC(=O)CCC(=O)NC(C)Cc1ccccc1Br` (stereo unspecified), the INHIBITION was -67.5%.

For the molecule `Cc1ccc(CNCCC(O)(c2nccn2C)C(F)(F)F)o1` (stereo unspecified), the INHIBITION is reported as 73.2%.

As for `COc1c(CNCCc2c[nH]c3ccccc23)c(C)nn1C`, the INHIBITION was -60.7%.

For the molecule `CNC(=O)[C@H]1C[C@@H]2CCN(Cc3ccncc3)C[C@H]2O1`, the INHIBITION is listed as -70.6%.

Regarding `CCc1nccn1CCNC1CCN(c2nc3ccc(Cl)cc3s2)CC1`, the INHIBITION is 85.7%.

Turning to `CCc1cnc(N)nc1NCCCn1cc(Cl)cn1`, the INHIBITION was found to be 84.5%.

As for `Cc1noc(C)c1CC(=O)N1CCN(Cc2cscn2)CC1`, the INHIBITION is on record as -151%.

With `Cc1cccc(CN2CC[C@@H]3[C@@H]2CCN3C(=O)c2ccno2)n1`, the INHIBITION is on record as -100%.

As to `Cc1noc(CN2CC=C(c3c[nH]c4ncccc34)CC2)n1`, the INHIBITION stood at -31.2%.

With `Cc1nc(NCC23CCCN2CCC3)cc(C2CCCNC2)n1` (stereo unspecified), the INHIBITION is reported as -54.3%.

With `COC[C@@H]1CCC[C@]12CN(Cc1cccc(C)n1)CCO2`, the INHIBITION is -26.8%.

Consider `O=C(CC1CC1)N1C[C@H]2CCN[C@H]2C1`, for which the INHIBITION is given as -62.6%.

`Cc1nc(N)nc(C)c1CC(=O)N1CCCN(CC2CC2)C(C(C)C)C1` (stereo unspecified): the INHIBITION is -198%.

For the molecule `O=C1N(Cc2cccnc2)CCC12CCCNC2` (stereo unspecified), the INHIBITION is given as -85.5%.

`CSc1ccc(C2SCC(=O)Nc3c2c(=O)[nH]n3C2CCOCC2)cc1` (stereo unspecified): the INHIBITION is -122%.

As for `CNCCc1nc2cc(F)ccc2[nH]1`, the INHIBITION is -61.7%.

Regarding `Cc1cnc(C(=O)N2C[C@H]3CN(Cc4cccnc4)C[C@H]3C2)cn1`, the INHIBITION came out at -8.02%.

Turning to `Cc1cc(N(C)C)nc(C2CCCNC2)n1` (stereo unspecified), the INHIBITION is listed as -54.7%.

Consider `Cc1cccc(OCC2CCCN(C(=O)CN(C)C3CCNCC3)C2)c1` (stereo unspecified), for which the INHIBITION is reported as 73.8%.

Consider `CCCc1nc(C(=O)N[C@H]2COC[C@@H]2N2CCN(C)CC2)cs1`, for which the INHIBITION is -49.3%.

For the molecule `CN1CCCC(c2cccc(Cc3ccccc3Cl)n2)C1` (stereo unspecified), the INHIBITION worked out at 70.3%.

In the case of `CN(Cc1cncnc1)[C@H]1CN(CC2CC2)[C@@H]2CCCO[C@@H]21`, the INHIBITION is listed as 4.52%.

As to `COc1ccccc1CCN[C@@H]1c2ccccc2C2(CCNCC2)[C@H]1O`, the INHIBITION is 81.5%.

Regarding `CN(Cc1cccc(O)c1)CC1CCCN(CCc2ccc(Cl)cc2)C1` (stereo unspecified), the INHIBITION was 83.5%.

Take `O=C1CO[C@@H]2CN(Cc3nccs3)C[C@H]2N1Cc1ccncc1`: the INHIBITION is -59.6%.

With `Cc1cccc(CN2CCC3(CCN(c4ncccn4)CC3)C2=O)c1`, the INHIBITION was 76%.

In the case of `O=C1[C@@H]2CCN(CC3CC3)C[C@@H]2OCCN1c1cccnc1`, the INHIBITION is -73.4%.

In the case of `Cc1cc(C)cc(OCC(=O)N2CCCN(CC(N)=O)CC2)c1`, the INHIBITION is given as -21.7%.

Consider `Cc1cc(CN2CCO[C@H]3[C@H](OCc4csc(C)n4)CC[C@@H]32)no1`, for which the INHIBITION is reported as -73.3%.

`O=C(COc1ccc(Cl)cc1Cl)N1CCCSCC1CN1CCOCC1` (stereo unspecified): the INHIBITION was determined as -30%.

Take `CCc1noc(CN2CCOC3(CCCC3)C2)n1`: the INHIBITION is recorded as -159%.

For `Cc1ccc(N2CCC3(CN(CCO)CCC3(F)F)C2)nn1` (stereo unspecified), the INHIBITION is -59.8%.

For the molecule `Cc1ccc(N2CCO[C@H]3CN(CC4CC4)C[C@H]32)nn1`, the INHIBITION is -15.6%.

As for `O=C(C1CCC1)N1CCN(Cc2cccnc2)[C@H]2CS(=O)(=O)C[C@H]21`, the INHIBITION turned out to be -17.6%.

Take `Cc1ccc(N2C[C@@H]3CN(Cc4csc(C)n4)CCO[C@@H]3C2)nn1`: the INHIBITION is given as -106%.

For the molecule `COc1cccc(CC(=O)N2CCCSCC2CN2CCCC2)c1` (stereo unspecified), the INHIBITION is listed as 54.7%.

Turning to `O=C(C1CCC1)N1CCC2(CC1)OCCO2`, the INHIBITION is on record as -22.7%.

In the case of `CCC(O)(CNCc1cc[nH]n1)c1ccc(Br)cc1` (stereo unspecified), the INHIBITION is listed as 76.4%.

In the case of `CCn1cncc1Cn1ncc2ccccc2c1=O`, the INHIBITION was -114%.

Consider `c1cncc(OC[C@@]23CCC[C@@H]2CN(C2CCOCC2)C3)c1`, for which the INHIBITION was 3.99%.

For the molecule `COc1ccc(CN2CC[C@@H](O)[C@@H]2Cc2ccccc2)cc1`, the INHIBITION is recorded as 80.7%.

With `Cc1cnc(N2C[C@H]3CCN(CC4CC4)C[C@H]3C2)nc1`, the INHIBITION worked out at 65.5%.

Turning to `COc1cc(CNCC(O)c2ccc(F)c(F)c2)cc2c1OCO2` (stereo unspecified), the INHIBITION came to 78.2%.

With `CC(C)CNC(=O)C1(Cc2ccccc2-c2cccs2)CCNC1` (stereo unspecified), the INHIBITION is on record as 71.7%.

Turning to `N#Cc1cccc(CN2CCn3cc(Cn4cccn4)nc3C2)c1`, the INHIBITION is given as 78.6%.

Regarding `O=C(Cc1ccccc1)N1C[C@@H]2OCCN(CC3CCCO3)[C@@H]2C1` (stereo partly specified), the INHIBITION was found to be -34.5%.
